Inconclusive results are not listed. Values without a mark were called inactive. Active and inactive are the calls of the source. The call rests on the fitted dose curve; in most records, active means well fitted cell-killing curve with a large enough effect; inconclusive means small, poorly fitted or top-dose-only effect, or effect the other way; inactive means no such curve, though single readings can be large or run the other way. Positions of bridges follow the written chain, without caps; N, C: chain ends. Non-standard residues stand in square brackets, D forms with d. Residues, ends and D or L forms follow the SMILES beside them. ξ: configuration not given here. *: point of attachment. Octanoyl(6-Me) = CCC(C)CCCCC(=O)*; ξThr(3R) = C[C@@H](O)C(N)C(=O)O; dDab = NCC[C@@H](N)C(=O)O; Dab = NCC[C@H](N)C(=O)O
Experiment: Quantitative High-Throughput drug screen in 47 multiple myeloma cell lines against the NCATS MIPE library collection: AMO1_DSMZ cell viability assay (AID 1918927; further: nearly all actives have a fitted effect of over 30% in size)
Conditions: AMO1 myeloma cells viability, CellTiter-Glo ATP luminescence, 48 h; series mostly up to 45.8 µM; viability, % of DMSO: at the top concentration
In short: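 Myeloma cells (500 per well) were exposed to MIPE 4.0 compounds by pin transfer and incubated 48 hours at 37C, 5% CO2. Viability was read as ATP by CellTiter-Glo luminescence, normalised to DMSO (100%) and media-only (0%) wells.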
Potency means the concentration at half of the fitted maximal effect.

Compound	viability, % of DMSO [%]	Potency
C[C@@H]1CC[C@@]2(OC1)OC1CC3C4CC=C5CC(O)CCC5(C)C4CCC3(C)C1[C@@H]2C (some centres not stated)	122	
COc1cc([C@@H]2c3cc4c(cc3[C@@H](O[C@@H]3O[C@@H]5CO[C@@H](c6cccs6)O[C@@H]5[C@H](O)[C@@H]3O)[C@H]3COC(=O)[C@H]23)OCO4)cc(OC)c1O		590 nM (active)
CCc1c(O)cc(O)c(C(=O)c2ccc(OCCN3CCOCC3)c(OC)c2)c1CC(=O)N(CCOC)CCOC	109	
COc1cc(OC)cc(-c2ccc3ncc4ccc(=O)n(-c5ccc(N6CCNCC6)c(C(F)(F)F)c5)c4c3c2)c1		1180 nM (active)
Cc1ccc(-n2[nH]c(C)c(N=Nc3cccc(-c4cccc(C(=O)O)c4)c3O)c2=O)cc1C	111	

Experiment: Quantitative High-Throughput drug screen in 47 multiple myeloma cell lines against the NCATS MIPE library collection: ARP1_JJKsccF8 cell viability assay (AID 1918928; further: nearly all actives have a fitted effect of over 40% in size)
Conditions: ARP1 myeloma cells viability, CellTiter-Glo ATP, 48 h; series mostly up to 45.8 µM; viability: at the top concentration
In short: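 Luminescence from CellTiter-Glo, taken after 5 min at room temperature, reports cellular ATP as viability. Cells (500 per well) had been treated 48 h at 37 °C with MIPE 4.0 compounds, scaled between DMSO and medium-only controls.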

Compound	Potency	viability [%]
CCOc1cc2ncc(C#N)c(Nc3ccc(OCc4ccccn4)c(Cl)c3)c2cc1NC(=O)C=CCN(C)C	14.8 µM (active)	
C[C@H](O)[C@@H]1C(=O)N2C(C(=O)O)=C(S[C@@H]3CN[C@H](CNS(N)(=O)=O)C3)[C@@H](C)[C@@H]12		95.7
CC(C=CC(=O)NO)=C[C@@H](C)C(=O)c1ccc(N(C)C)cc1	0.209 µM (active)	
COc1ccc(S(=O)(=O)Nc2cccnc2Nc2ccc(O)cc2)cc1	0.059 µM (active)	
CC[C@]12C=CCN3CC[C@@]4(c5cc([C@@]6(C(=O)OC)C[C@H]7C[C@@H](C(C)(F)F)CN(Cc8c6[nH]c6ccccc86)C7)c(OC)cc5N(C)[C@H]4[C@@](O)(C(=O)OC)[C@H]1OC(C)=O)[C@@H]32	0.0047 µM (active)	
C=C1C(=O)O[C@H]2[C@@H]1CCC(C)=CCC[C@@]1(C)O[C@@H]21	4.69 µM (active)	
CN1C(C(=O)Nc2ccccn2)=C(O)c2sc(Cl)cc2S1(=O)=O	2.64 µM (active)	
CC[C@H](CC[C@@H](C)[C@H]1CC[C@H]2[C@@H]3CC=C4C[C@@H](O)CC[C@]4(C)[C@@H]3CC[C@]12C)C(C)C		100
Nc1nc(=O)n([C@H]2CSC(CO)O2)cc1F (some centres not stated)		101
COc1ccc(C=Cc2cc(OC)c(OC)c(OC)c2)cc1NC(=O)[C@H](N)CO	0.0053 µM (active)	
CCNC(=O)Nc1ccc(-c2nc3c(c(N4CCOC[C@H]4C)n2)CCN(C2COC2)C3)cc1	0.743 µM (active)	
Cc1ccc2nc(NCCN)c3ncc(C)n3c2c1	8.33 µM (active)	
O=C(NC1CC1)c1cccc(-c2ccc3c(NC(=O)C4CC4)n[nH]c3c2)c1	14.8 µM (active)	
C[C@@H](Oc1ccc2[nH]nc(C=Cc3cnn(CCO)c3)c2c1)c1c(Cl)cncc1Cl	5.26 µM (active)	
COc1cc(C(C)C)c(Oc2cnc(NC(CO)CO)nc2N)cc1I		113
CC(=O)O[C@@]12CO[C@H]1C[C@H](O)[C@@]1(C)C(=O)[C@H](O)C3=C(C)[C@@H](OC(=O)C(O)[C@@H](NC(=O)OC(C)(C)C)c4ccccc4)C[C@@](O)([C@@H](OC(=O)c4ccccc4)[C@@H]21)C3(C)C (some centres not stated)		12.8
CC(=O)OCC(=O)[C@@]1(O)CC[C@H]2[C@@H]3CCC4=CC(=O)CC[C@]4(C)[C@@H]3C(=O)C[C@@]21C		91.7
CCC[C@H]1C[C@H](C(=O)N[C@@H]([C@@H]2O[C@@H](SC)[C@@H](O)[C@@H](O)[C@@H]2O)[C@H](C)Cl)N(C)C1		136
C[C@@H]1[C@H](C)CC[C@]2(C(=O)O)CC[C@]3(C)C(=CC[C@@H]4[C@@]5(C)C[C@@H](O)[C@H](O)[C@@](C)(CO)[C@H]5CC[C@]43C)[C@@H]12		112
CC(C)(O)[C@H]1CC[C@@](C)([C@H]2[C@@H](O)C[C@@]3(C)[C@@H]4C[C@H](O[C@@H]5O[C@H](CO)[C@@H](O)[C@H](O)[C@@H]5O)[C@H]5C(C)(C)[C@@H](O[C@@H]6OC[C@@H](O)[C@H](O)[C@@H]6O)CC[C@@]56C[C@@]46CC[C@]23C)O1		107
O=C(C=Cc1ccc(CN(CCO)CCc2c[nH]c3ccccc23)cc1)NO	0.0833 µM (active)	
CCC(C)CCCCC(=O)N[C@@H](CCN)C(=O)NC(C(=O)N[C@H](CCN)C(=O)N[C@@H]1CCNC(=O)C([C@@H](C)O)NC(=O)[C@@H](CCN)NC(=O)[C@@H](CCN)NC(=O)[C@@H](CC(C)C)NC(=O)[C@H](Cc2ccccc2)NC(=O)[C@H](CCN)NC1=O)[C@@H](C)O (stereo partly drawn) ({Octanoyl(6-Me)}-[Dab][ξThr(3R)][dDab][dDab][Dab]F[dL][dDab][dDab][ξThr(3R)]; lactam 4-C)		108
